Measured values: PubChem BioAssay AID1745847 (National Center for Advancing Translational Sciences (NCATS), 2022)
Screen size: about 2,100 compounds; about 670 (32%) were called active. Not shown: some 50% with an inconclusive outcome. Calls follow the shape of the dose curve; as a rule, active = well fitted inhibition curve with a large enough effect; inconclusive = small, poorly fitted or top-dose-only effect; inactive = no such curve, though single readings can be large or run the other way. This is one part of the list.
% is scaled to controls: 0 for no effect and ±100 for the full control effect; potency is read from the fitted curve at half-maximal effect.

Assay: CMV-Luciferase Counterscreen for Inhibitors of ATXN expression; also: nearly all actives have a fitted effect of over 55% in size
Conditions: HEK-293 CMV-luciferase reporter, luminescence, 24 h; series mostly up to 57.5 µM; activity change, negative = inhibition: at the top concentration
With `NC(Cc1ccc(Cl)cc1)c1csc(Nc2cc(NCCCO)ncn2)n1` (stereo not given) the “activity change, negative = inhibition” value was -12.1% (inactive). For `O=C1/C(=C/c2ccncc2)CCC/C1=C\c1ccncc1`, the Potency was 8.91 µM (active). In the case of `NC(=O)Cn1c(=O)n(CCc2ccccc2)c(=O)c2c3c(sc21)CCCC3`, the “activity change, negative = inhibition” value is reported as 10.9% (inactive). With `CN(C)c1ccccc1-c1cc(NC=O)c2ncc(-c3cccc(C(F)(F)F)c3)n2c1` the activity change, negative = inhibition was -12.7% [at 11.4 µM] (inactive). For `c1ccc(CNc2nc(-c3ccccn3)nc3ccccc23)cc1`, the Potency was 4.47 µM (active). For `N#Cc1nc(COc2ccc(-c3ccccc3)cc2)oc1NCc1cccnc1`, the Potency was 3.55 µM (active). In the case of `O=c1c2ccc(Cl)cc2nc(-c2ccc([N+](=O)[O-])cc2)n1O`, the Potency is reported as 7.94 µM (active). In the case of `CC(C)N(C(=O)COC(=O)c1ccccc1C(=O)c1ccc(Cl)c([N+](=O)[O-])c1)C(C)C`, the activity change, negative = inhibition is reported as -18% [at 11.4 µM] (inactive). For `O=C(CCCN1C(=O)S/C(=C\c2ccccc2)C1=O)NNC(=O)c1ccccc1O`, the Potency was 2.24 µM (active). In the case of `CCCCC(=O)N(C)c1c(CC)nc2c(OCc3ccc(Cl)cc3Cl)cccn12`, the Potency is reported as 3.55 µM (active). In the case of `Cc1cc(Nc2cccc([N+](=O)[O-])c2)n2c(nc3ccccc32)c1C#N`, the Potency is reported as 1.26 µM (active). For `CCOC(=O)c1cnc2ccc(OC)cc2c1Nc1ccc(N2CCN(C)CC2)cc1`, the “activity change, negative = inhibition” value was -24.8% (inactive). For `C/C(=N\Nc1cc(N2CCOCC2)nc(C)n1)c1cccc([N+](=O)[O-])c1`, the activity change, negative = inhibition was -9.23% [at 11.4 µM] (inactive). For `Cc1cc[n+](C(C)C(=O)c2ccc(-c3ccccc3)cc2)cc1` (stereo not given), the Potency was 10 µM (active). In the case of `O=C(Nc1cccc(S(=O)(=O)C(F)F)c1)c1ccc(Cl)c(S(=O)(=O)N2CCOCC2)c1`, the Potency is reported as 15.8 µM (active). With `c1ccc2c(c1)C(=NC1CCCCC1)NC2=NC1CCCCC1` the “activity change, negative = inhibition” value was 0.0895% (inactive). In the case of `COc1ccc(-c2nn(-c3ccccc3)cc2C(=O)NC(=S)NNC(=O)c2ccncc2)cc1`, the Potency is reported as 8.91 µM (active). For `CCNc1ccc(Br)cc(C(=O)/C=C/c2ccccc2Cl)c1=O`, the activity change, negative = inhibition was -8.42% [at 11.4 µM] (inactive). In the case of `CC1CC(C)C[N+](=C2C=C(N3CCCC3)CC(C)(C)C2)C1` (stereo not given), the Potency is reported as 0.794 µM (active). For `O=C(/C=C/c1ccccc1Cl)c1ccccc(=O)c1O`, the “activity change, negative = inhibition” value was 33.6% (inactive). With `COc1ccc(C)cc1Nc1nc(N)c2cc(OC)c(OC)cc2n1` the activity change, negative = inhibition was -12.3% [at 11.4 µM] (inactive). For `CN1CCN(c2cc(-c3cc(O)c4ncccc4c3)ccn2)CC1`, the Potency was 14.1 µM (active). With `O=C(Nc1cnn(C23CC4CC(CC(C4)C2)C3)c1)c1cnn2c(C(F)(F)F)cc(-c3ccco3)nc12` the Potency was 15.8 µM (active). In the case of `Cc1[nH]c(=O)c(C(=O)/C=C/c2ccccc2)c2c1CCCC2`, the Potency is reported as 8.91 µM (active). With `CN(C)CCNC(=O)c1cccc(-c2cnc3c(NC=O)cc(-c4cccc(C(F)(F)F)c4)cn23)c1` the Potency was 22.4 µM (active). In the case of `Oc1ccc(CN2CCC(Cc3ccccc3)CC2)c2cccnc12`, the activity change, negative = inhibition is reported as -19.8% [at 11.4 µM] (inactive). With `O=C(CCCN1C(=O)/C(=C/c2ccccc2Cl)SC1=S)NNC(=O)c1ccc(Cl)cc1Cl` the Potency was 2.82 µM (active). In the case of `Cc1ccc(C(NC(=O)C2CCN(Cc3ccc(Cl)c(Cl)c3)CC2)c2ccccn2)cc1` (stereo not given), the Potency is reported as 28.2 µM (active). In the case of `COc1cc(NC(=O)c2cc(-c3ccccc3)nc3c2cnn3C(C)C)cc(OC)c1OC`, the Potency is reported as 3.16 µM (active). For `c1ccc2c(c1)c1c(c3ccccc32)CN2CCCC2C1` (stereo not given), the “activity change, negative = inhibition” value was -16.6% (inactive). In the case of `CC1CCCCN1C(=O)C1CCN(c2nc(-c3ccccc3)nc3c2CCC3)CC1` (stereo not given), the Potency is reported as 22.4 µM (active). In the case of `COc1ccccc1N(CC(=O)NCCSCc1ccc(C)cc1)S(=O)(=O)c1ccccc1`, the Potency is reported as 22.4 µM (active). In the case of `CN(C)c1ccc(C(=O)N/N=C/c2cc(Br)cc(Br)c2O)cc1`, the Potency is reported as 3.16 µM (active). In the case of `Cn1c(=O)c2cc(NC(=O)Nc3cccnc3)ccc2n1Cc1ccc(Cl)cc1`, the “activity change, negative = inhibition” value is reported as -24% (inactive). For `O=C1C(SCCO)=C(SCCO)C(=O)c2ccccc21`, the Potency was 8.91 µM (active). With `Oc1c(C(c2ccccn2)N2CCCCC2)cc(Cl)c2cccnc12` (stereo not given) the “activity change, negative = inhibition” value was -10.9% (inactive). In the case of `CC(C)=C1SC(N2CCN(c3ccc(C)c(Cl)c3)CC2)=NC1=O`, the activity change, negative = inhibition is reported as 103% [at 11.4 µM] (inactive). In the case of `COc1ccc(-c2csc3ncnc(Sc4nnnn4C)c23)cc1`, the Potency is reported as 3.98 µM (active). For `O=C(NNC1=Nc2ccccc2SC1)c1ccc(Cl)cc1`, the Potency was 1.78 µM (active). In the case of `O=C(CSCC(=O)Nc1ccccc1)N/N=C/c1c(O)ccc2ccccc12`, the Potency is reported as 0.501 µM (active). In the case of `NC(Cc1ccc(Cl)cc1)c1csc(Nc2nccc(C(F)(F)F)n2)n1` (stereo not given), the “activity change, negative = inhibition” value is reported as -28.8% (inactive). For `O=C(c1ccco1)N1CCN(c2ccnc3cc(Cl)ccc23)CC1`, the Potency was 14.1 µM (active). With `CCCCCCn1c2c(c(=N)c3c1CCC3)CCC2` the Potency was 2.51 µM (active). In the case of `Cc1cccc(NC(c2ccc(C)s2)c2ccc3ccc(C)nc3c2O)n1` (stereo not given), the “activity change, negative = inhibition” value is reported as 21.1% (inactive). With `O=C(CSc1nnc(-c2ccc(Br)cc2)o1)Nc1cccc(C(=O)O)c1` the Potency was 4.47 µM (active). In the case of `O=[N+]([O-])c1ccc(/C=N/N=C/c2ccc([N+](=O)[O-])o2)o1`, the Potency is reported as 14.1 µM (active). With `O=C(Nc1ccc(NC(=O)c2ccc(Cl)cc2Cl)cc1)c1cccs1` the “activity change, negative = inhibition” value was -4.86% (inactive). With `CCOC(=O)c1c(-c2ccccc2)oc2ccc(OCC(=O)NN)cc12` the Potency was 28.2 µM (active). In the case of `Cc1cc(OCC(=O)NC(C)c2ccccc2)ccc1[N+](=O)[O-]` (stereo not given), the activity change, negative = inhibition is reported as -19.4% [at 11.4 µM] (inactive). For `CCOc1ccc(-n2c(-c3ccccc3)c[n+]3c2CCCCC3)cc1`, the Potency was 3.55 µM (active). In the case of `CC(NC1=CC(=O)c2cccnc2C1=O)C(O)c1ccccc1` (stereo not given), the Potency is reported as 15.8 µM (active). In the case of `COc1ccccc1N1CCN(c2ccnc3cc(Cl)ccc23)CC1`, the Potency is reported as 10 µM (active). With `CC(=O)N1CCN(c2ccc(Oc3ccc([N+](=O)[O-])c(C(F)(F)F)c3)cc2)CC1` the Potency was 7.94 µM (active). For `O=C(N/N=C/c1cc(Br)ccc1O)c1ccncc1`, the Potency was 1 µM (active). In the case of `CCCCOc1ccc(C(=O)NNC(=S)NC(=O)CC)cc1`, the Potency is reported as 2.51 µM (active).
